Screening results: PubChem, National Center for Advancing Translational Sciences (NCATS)
Sampled rows, rich in hits. Any-hit rate of the full collection: about 4.6%.
TRHR agonist – agonists of human TRH receptor; 0.18% of 360,000 active; AID 493084; TRHR cells, calcium flux fluo-8, FDSS agonist mode; activation, % at 2 µM
Target sequence (P34981 whole entry, looked up): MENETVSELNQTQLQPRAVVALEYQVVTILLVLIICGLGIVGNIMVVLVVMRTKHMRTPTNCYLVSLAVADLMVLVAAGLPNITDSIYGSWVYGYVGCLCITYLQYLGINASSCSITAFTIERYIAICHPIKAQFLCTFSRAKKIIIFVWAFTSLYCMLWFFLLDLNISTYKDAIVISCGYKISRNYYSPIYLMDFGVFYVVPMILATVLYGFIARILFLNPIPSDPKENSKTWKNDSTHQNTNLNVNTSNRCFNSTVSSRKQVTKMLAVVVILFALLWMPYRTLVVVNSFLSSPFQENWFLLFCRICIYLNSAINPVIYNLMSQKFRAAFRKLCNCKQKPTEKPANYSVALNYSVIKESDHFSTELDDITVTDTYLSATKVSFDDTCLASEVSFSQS
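Agonist-mode FDSS calcium read (Ex 480/Em 530, 1 s cycles) in 1536-well TRHR cells with fluo-8 dye, after 10-cycle baseline and 23 nL compound addition; TRH at EC20 (10 nM final) added afterwards for the enhancer phase.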
D1 antag – blocks dopamine activation of the human D1 receptor | P21728 | HEK293 TREx D1 cells, calcium flux, dopamine EC80; stronger effect = lower value | activity change, negative = inhibition, % at 10 µM | 3.2% of 360,000 active | AID 504652; in the data active = activity change below about -30%
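Calcium flux readout: force-coupled, inducible Hek293 Trex D1 line, cells induced overnight at 30 C with tetracycline, dye-loaded 30–90 min at RT. Antagonism scored against EC80 dopamine challenge given 180 s after compound.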
D1 PAM – potentiators of human D1 dopamine receptor | potentiation, % at 10 µM | 0.036% of 360,000 active | AID 504651 | P21728 | HEK293 TREx D1 cells, calcium flux, dopamine EC20 potentiation; in the data active = potentiation above about 30%
TRHR enhancer – allosterically enhances the human TRH receptor; 0.66% of 360,000 active; enhancement, % at 2 µM; TRHR cells, fluo-8 calcium fluorescence, EC20 TRH enhancement; AID 493056; P34981; in the data active = enhancement above about 30%
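TRHR-expressing cells loaded with fluo-8 calcium dye were read kinetically (ex 480/em 530) during compound addition, then stimulated with an EC20 of TRH (10 nM final). Enhancement of the Gq-mediated intracellular calcium response was scored.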
Epigenetic derep – derepresses silenced GFP reporter in murine cells | murine LDR cells, GFP reporter derepression, 30 h | Potency, µM (doses to about 53.9 µM), actives largely listed as activators | 0.2% of 280,000 active | AID 1865; active = well fitted activation curve with a large enough effect; note: nearly all actives have a fitted effect of over 60% in size
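GFP-positive cell count by laser-scanning cytometry (objects 20–120 um) after 30 h, 37 C compound exposure of murine LDR cells; reporter is CMV-GFP integrated at a silenced locus, inducible by HDAC or DNMT inhibitors.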
D1 ag – activates the human D1 dopamine receptor; activation, % at 2 µM; P21728; AID 504660; HEK293 T-REx D1 cells, calcium flux, agonist mode; 1% of 360,000 active
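Tetracycline-induced HEK293 TREx D1 cells, force-coupled to calcium signalling, were dye-loaded with a no-wash calcium kit. Compound was pin-added after a 10 s baseline. Fluorescence was read kinetically at 1 cycle/s for 180 s, with calcium rises flagged as agonism.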
A number is an active result; 0 = inactive; - = no result shown. Cut-off read from the data, not from the text of the source, unless noted: active = activation above about 30%; inactive = the rest.

SMILES	TRHR agonist	D1 antag	D1 PAM	TRHR enhancer	Epigenetic derep	D1 ag
Cc1ccccc1OCCCCn1c(CCNC(=O)C(C)(C)C)nc2ccccc21	0	0	0	0	0	0
Cc1nc(N2CCCC2)c2c(C(=O)N3CCN(c4cccc(C)c4C)CC3)c(C)oc2n1	0	0	0	0	0	0
CCOC(=O)c1cccc(NC(=O)/C=C/c2ccc([N+](=O)[O-])cc2)c1	0	-43.7	0	0	0	0
Cn1cc([C@@H]2C[C@H]3CN(Cc4cccc(Cl)c4)C(=O)[C@]34CCCN24)c(-c2ccccc2)n1	0	-30.9	0	0	0	0
Cc1cccc(Cn2cc3c(=O)n(CC(=O)Nc4ccc(C)c(F)c4)nc-3c3cc(F)ccc32)c1	0	0	0	0	0	0
COc1cccc(Cn2nnc(C(=O)NCc3ccc(F)cc3)c2N)c1	0	-50	0	0	0	0
Cc1c(Cl)cccc1NC(=O)CN1C(=O)COc2ccc(S(=O)(=O)N3CCCCCC3)cc21	0	0	0	0	0	0
COc1ccc(-c2nn(-c3ccccc3)cc2C(=O)NCCCn2ccnc2)cc1	0	-37.9	0	0	0	0
Cc1ccc(-n2ncc(C(=O)NCc3ccccc3)c2C2CCN(C(=O)OC(C)(C)C)CC2)cc1	0	0	0	0	0	0
O=C(Nc1cccn(Cc2ccccc2)c1=O)NC1CCCCC1	0	0	0	0	0	0
CCn1c(=O)cc(OCC(=O)N2CCN(c3cccc(Cl)c3)CC2)c2ccccc21	0	0	0	0	0	0
COc1ccc(C(=O)NCCCn2ccnc2)cc1	0	0	0	0	0	0
COc1ccc(OC)c(NC(=O)c2cc3c(=O)n4cccc(C)c4nc3n2C)c1	0	0	0	0	0	0
CCC1=Nc2cc(C(=O)NCCN3CCOCC3)ccc2Sc2ccc(Br)cc21	0	-36	0	0	-	0
Cc1cc(C)nc(NS(=O)(=O)c2ccc(NC(=O)Cc3ccccc3)cc2)n1	0	0	0	36.4	0	0
CCOc1ccc(C(=O)c2cn(CC(=O)Nc3ccc(Cl)cc3)c3cc4c(cc3c2=O)OCCO4)cc1	0	0	0	0	0	0
COc1ccc(NC(=O)Cn2cc(S(=O)(=O)c3ccccc3)c(=O)c3cc4c(cc32)OCO4)cc1	0	-47	0	0	0	0
Cc1cc(C)cc(NC(=O)/C=C/c2ccc([N+](=O)[O-])s2)c1	0	0	0	0	0	0
CC(C)(C)NCC(O)Cn1cc(C=O)c2ccccc21 (centres undefined)	0	0	0	0	0	0
Cc1ccc(NC(=O)c2ccccc2NS(=O)(=O)c2ccc(Cl)s2)cc1S(=O)(=O)N1CCOCC1	0	-50	0	0	0	34
O=C(NC1CC2CCCC(C1)N2Cc1ccc(F)cc1)c1ccc(F)cc1 (centres undefined)	0	-68	0	0	-	0
Cc1nn(CCc2nn[nH]n2)c2nc(-c3ccc(C4CCCCC4)cc3)cc(C(F)(F)F)c12	0	-45.7	0	0	0	0
C[C@@H](CSc1ccccc1)CN1CC[C@H](O)CCC1=O	0	-31	0	0	-	0
CC(C)[C@H](NC(=O)c1ccccc1Br)C(=O)OCc1nc2ccsc2c(=O)[nH]1	0	-30.2	0	0	-	0
Cc1cccc(-n2nnnc2SCC(=O)Nc2ccc(N3CCN(C)CC3)cc2)c1	0	0	0	0	-	0
SMILES	TRHR agonist	D1 antag	D1 PAM	TRHR enhancer	Epigenetic derep	D1 ag
COc1ccc(S(=O)(=O)NNC(N)=S)cc1	0	0	0	31	0	0
Cc1ccc(N(CC(=O)NC2CCCC2)C(=O)CCCC(=O)Nc2ccccn2)cc1C	0	-45.8	0	0	0	0
O=C(c1ccc(-c2cccc(C(F)(F)F)c2)o1)N1CCCCCCC1	0	-40	0	0	-	0
COc1ccc(NC(=O)Cn2c(=O)n(-c3ccc(CC(=O)NCC4CCCO4)cc3)c(=O)c3ccccc32)c(OC)c1 (centres undefined)	0	0	0	0	0	0
COc1ccc(-c2nc(CSCC(=O)NCCc3ccc(OC)c(OC)c3)c(C)o2)cc1	0	0	0	0	0	0
O=C(CCCc1nc(-c2ccc(Cl)cc2)no1)N1CCOCC1	0	-41	0	0	0	0
CC(C)(C)c1ccc(-n2ncc3c2CCCC3NC(=O)CN2CCOC2=O)cc1 (centres undefined)	0	-42.0	0	0	-	0
COc1cccc(NC(=O)Cn2c(=O)n(Cc3nc(-c4ccccc4)no3)c(=O)c3ccccc32)c1	0	0	0	0	0	0
O=C(c1ccc(F)cc1)C1CCN(C(=S)NCC2CCCO2)CC1 (centres undefined)	0	-35.3	0	0	0	0
O=C(c1cccc(S(=O)(=O)Nc2ccc(F)cc2)c1)N1CCCC1	0	0	0	0	-	0
